# Screening data from PubChem BioAssay.
# An excerpt weighted towards active compounds, which were near 2.8% of everything screened.
# KDM5B inh = inhibitors of human KDM5B histone demethylase; KDM5B demethylase, FDH-coupled NADH fluorescence (FDH is formaldehyde dehydrogenase); Potency, µM (highest dose often 57.7 µM), actives largely listed as inhibitors; AID 1347165; 220,000 compounds, 2.6% hits; Q9UGL1; active means well fitted inhibition curve with a large enough effect; inconclusive means small, poorly fitted or top-dose-only effect; inactive means no such curve, though single readings can be large or run the other way; further: potency means the concentration at half of the fitted maximal effect; 0% is about no effect; nearly all actives have a fitted effect of over 70% in size
#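 qHTS format, multiple compound concentrations. Buffer 50 mM HEPES pH 7.5/0.01% Tween-20; 200 nM KDM5BΔAP final; 10 min compound preincubation; substrate-mix levels 12.5 µM peptide, 25 µM α-KG, 0.25 mM NAD⁺; 30 min RT; ΔRFU.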
# IP6K1 inh = inhibitors of human IP6K1; Q92551; IP6K1 kinase, ADP-Glo luminescence, 2 h; hits give low values; activity change, % (series mostly up to about 58 µM); 140,000 compounds, 0.81% hits; in the data active means activity change below about -25%; further: on the % scale 0 is the no-effect control and ±100 the full control effect
# Target sequence (Q92551 whole entry, looked up): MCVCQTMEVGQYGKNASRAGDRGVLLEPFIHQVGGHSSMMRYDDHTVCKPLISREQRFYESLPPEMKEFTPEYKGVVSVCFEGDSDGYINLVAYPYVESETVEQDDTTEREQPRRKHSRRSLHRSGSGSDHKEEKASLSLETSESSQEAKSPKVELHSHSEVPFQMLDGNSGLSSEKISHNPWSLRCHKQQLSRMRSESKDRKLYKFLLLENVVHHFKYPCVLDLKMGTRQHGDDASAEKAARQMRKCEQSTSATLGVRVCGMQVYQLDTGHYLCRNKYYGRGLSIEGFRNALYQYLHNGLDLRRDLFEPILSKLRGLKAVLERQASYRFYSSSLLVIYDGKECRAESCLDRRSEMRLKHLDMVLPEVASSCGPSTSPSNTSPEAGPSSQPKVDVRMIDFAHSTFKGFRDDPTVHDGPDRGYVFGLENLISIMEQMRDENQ
#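 ADP-Glo luminescence measures ADP made by human IP6K1 during a 2 h RT reaction with ATP/IP6 (mix at 1.3 mM/130 uM); top library doses 57.5 and 19.1 uM final.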
# * hit, by the source's call; i = inactive; ? = inconclusive; · = not tested or not shown.
SMILES,KDM5B inh,IP6K1 inh
CC(C)c1nc2nccc(-c3ccsc3)n2n1,25µM*,-6
CCn1cnnc1-c1nn(C)c2c1CN(C(=O)CCn1nc(C)cc1C)CC2,·,-8
O=C(Nc1ccc(F)cc1)c1cc2cccnn2n1,?,4
CC(=O)N1C[C@@H]2CCCN3CCC[C@@H]([C@H]23)[C@H]1CCCC(=O)NCCC(C)C,?,3
Cc1noc(CN2CCc3nc(-c4ccc(F)cc4F)[nH]c3C2)n1,32µM*,0
COCCCNCCSc1ccc(Cl)cc1,i,·
O=C1CC2(CCN(Cc3cccc4ccccc34)CC2)Oc2ccccc21,i,12
COc1ccc(C(=O)N2C[C@@H]3C[C@H](C2)c2ccc(NS(=O)(=O)c4cccc(C(F)(F)F)c4)c(=O)n2C3)cc1,i,3
O=C(CCNc1c(-c2cccc(F)c2)nc2cnccn12)NCc1ccc(Cl)cc1,28µM*,5
Cc1ccccc1NC(=O)Cc1nnc(SCC(=O)NC23CC4CC(CC(C4)C2)C3)n1C,i,·
O=C(CCNc1c(-c2cccc(F)c2)nc2cnccn12)NCc1ccccc1,25µM*,9
CCc1c(C)sc(NC(=O)c2ccc(C(C)(C)C)cc2)c1C#N,i,·
CC(C)CNC(=O)c1cc(C2CC2)nc2onc(C3CCNC3)c12 (stereo not drawn),100µM*,-4
O=C(NCc1ccc(F)cc1)c1nc(-c2cccnc2)c2cnccn12,i,0
CC(OC(=O)Cc1n[nH]c(=O)c2ccccc12)C(=O)NC(N)=O (stereo not drawn),i,·
Cc1cn2nc(-c3nc(C4CCCN(C(=O)c5ccc(C)s5)C4)no3)cc2c(=O)[nH]1 (stereo not drawn),28µM*,-16
O=C(c1ccccc1)N1CCN(Cc2ccc(=O)n(CC3CC3)c2)CC1,i,2
CN1CCC2(C1)CN(CC1CCOCC1)c1ccc(C(=O)NCCOc3ccccc3)cc12 (stereo not drawn),22µM*,4
Cc1cc(C)c(CNC(=O)c2nc(-c3ccc(CO)cc3)cc3c2ccn3C)c(=O)[nH]1,35µM*,1
Cc1cc2cc(-c3c(C)noc3C)nc(NC3CC3)c2o1,i,17
CCCCSCCCNC(=O)CS(=O)Cc1nc(-c2ccc(C)cc2)oc1C (stereo not drawn),i,·
COc1ccc(-c2nc3nccc(-c4ccco4)n3n2)c(OC)c1,22µM*,-9
CC(C)N1C[C@@H](COc2ccccc2)[C@H](c2ccccc2)[S+]1(=O)[O-],·,24
COc1ccccc1-c1ccc(CN2CCCCC2C(=O)N2CCN(Cc3ccccc3)CC2)cc1 (stereo not drawn),·,5
Cc1ccccc1NC(=O)Cc1c[nH]c2ncc(-c3cnn(C)c3)cc12,?,3
SMILES,KDM5B inh,IP6K1 inh
O=C(CN1C(=O)NC(Cc2c[nH]c3ccccc23)C1=O)Nc1cccc(F)c1 (stereo not drawn),i,·
CN(C)Cc1nnc(C2CC(NC(=O)c3ccc4nccn4c3)C2)n1C (stereo not drawn),?,9
COc1ccc(CC(=O)N2CCN(C(=O)c3cccc(-c4cccc(OC)c4)c3)CC2)cc1,·,2
CCn1nc(C(=O)Nc2cc(Cl)ccc2Oc2ccc(OC)cc2)c2ccccc2c1=O,i,·
COc1ccccc1CN1CCNc2cc(-c3ccccc3)ncc2C1,?,-23
COc1ccc(Nc2ccnc(N3CCCC(C(=O)NCc4ccccc4)C3)n2)cc1 (stereo not drawn),·,-1
Cc1cc(C)c(CNC(=O)c2nc(-c3ccnn3C)cc3c2ccn3C(C)C)c(=O)[nH]1,32µM*,-11
CCCn1nc(C(=O)Nc2cc(S(=O)(=O)N3CCCCC3)ccc2C)c2ccccc2c1=O,i,·
Cc1ccc(-n2nnnc2SCc2nc3ccccc3o2)c(C)c1,i,·
O=C(Nc1cccc(F)c1)C1CCCN(Cc2cccc(-c3cccs3)c2)C1 (stereo not drawn),·,4
COc1ccc2cc(C(=O)NC3CCN(C(=O)N4CC5CC(C4)[C@H]4CCCC(=O)N4C5)CC3)[nH]c2c1 (stereo partly drawn),28µM*,22
COc1cccc(NC(=O)C2(C)CCCc3cnc(N(C)C)nc32)c1 (stereo not drawn),40µM*,5
Clc1cccc(-n2c(SCc3nnnn3-c3ccccc3)nnc2N2CCCC2)c1,i,·
Cc1ccccc1S(=O)(=O)n1cc2c(=O)n(C)c(=O)n(C)c2n1,i,·
CC(=O)Nc1cc(C(=O)NCc2ccccc2C)c2ccc(C)nc2c1,25µM*,27
CN1CC(=O)N(c2ccccc2F)Cc2c1ncnc2N1CCc2ccccc2C1,i,-7
COc1cc(F)ccc1-c1cc2c(nc1OC)nc(CC1CC1)n2C,35µM*,16
O=C(NCCc1ccc(Cl)cc1Cl)C1CNCCO1 (stereo not drawn),i,15
O=C(c1ccc2cncn2c1)N1CCOCC1,?,-5
COc1ccc(OC)c(-c2cnc3[nH]cc(CC(N)=O)c3c2)c1,i,-22
Cc1c(C(=O)NC2CCS(=O)(=O)C2)nnn1-c1ccc(Cl)cc1 (stereo not drawn),i,·
CCC(O)CNc1ccc(-c2nc(COC)no2)cn1 (stereo not drawn),32µM*,5
O=C(Nc1ccccc1)c1ccc2c(c1)n(Cc1cccc(F)c1)c(=O)c1ccnn12,?,-13
O=C(CCNc1c(-c2cccc(F)c2)nc2cnccn12)NCC1CCCO1 (stereo not drawn),28µM*,3
O=C(CCn1nc(-c2ccccc2)c2ccccc2c1=O)Nc1cccc2ccccc12,i,·
SMILES,KDM5B inh,IP6K1 inh
Cc1cccc(CN2C(=O)c3ccccc3Sc3ccc(C(=O)NCc4ccco4)cc32)c1,i,5
Cc1cc(C)c(CNC(=O)c2nc(-c3ccc(F)cc3)cc3c2ccn3C(C)C)c(=O)[nH]1,i,-8
COc1ccc(CCC(=O)N2CCOc3ccc(N4CCCC4)cc3C2)cc1,·,8
Cc1ccc(C(=O)N2CCCC(N3C(=O)c4c(c(C)nn4-c4ccccc4)C3C(C)C)C2)cc1 (stereo not drawn),·,23
COCCNc1ncccc1-c1noc([C@@H]2CCCN2Cc2cccc(C#N)c2)n1,?,11
COc1ccc(NC(=O)c2nnn(Cc3ccc(Cl)cc3)c2N)c(OC)c1,i,·
O=C(c1ccc(F)cc1)N1CC(Oc2cccc(-c3nc(-c4ccccc4)no3)c2)C1,?,0
O=C(OCc1ccc(Cl)cc1Cl)C1CCC1,i,·
O=C(NCc1nnc2ccc(-c3ccc(Cl)cc3)nn12)c1cccc(Cl)c1,22µM*,4
O=C(N[C@H]1C[C@H]2C(=O)Nc3ccccc3C(=O)N2C1)c1ccccc1,i,-1
COc1cc(C)cc(C(C(=O)O)N2CCN(c3cnccn3)CC2)c1OC (stereo not drawn),28µM*,28
CCCC(=O)N1Cc2ccccc2CC2(CCCCN2CC)C1 (stereo not drawn),56µM*,-18
CN(C)c1ccc(CN2CCCC3(CC(Cc4ccccc4)=NO3)C2)cc1 (stereo not drawn),i,0
Cc1ccsc1C(=O)N1CCCN(C)c2ccccc21,i,-6
COc1ccccc1-c1cc(-c2cccs2)nc2c(C)noc12,35µM*,-19
O=C(NCC1CC1)c1ccc2c(c1)C1(CCN(CC3CC3)C1)CN2Cc1ccccc1 (stereo not drawn),28µM*,11
COc1cc(C(=O)/C=C/c2ccc(Cl)cc2)ccc1OCC(=O)O,i,·
Cc1ccc2nc([C@H]3CCN(C4CCC4)C3)[nH]c2c1,28µM*,2
